Laboratory results as given in article PMC12670160, “A drug-repurposing screen of FDA- and EMA-approved drugs identifies two NF-κB inhibitors active against eumycetoma” (Journal of Antimicrobial Chemotherapy, 2025).

Test system: M. mycetomatis strain mm55
Parameters: species or system Madurella mycetomatis MM55 hyphae; CellTiter-Glo 3D luminescence viability of fungal hyphae, single-point 2 uM library screen, per cent of growth control
Conditions: primary screen, metabolic activity vs growth control; 96 h, 2 µM; inhibitor
Description: To determine the in vitro susceptibility of M. mycetomatis to the compounds, a hyphal inoculum was prepared as described elsewhere.[19] This M. mycetomatis hyphal suspension (60 µL) was added to each of the wells in the 384-well plate, leading to a final testing concentration of 2 µM per compound. Each plate also contained a growth control (60 µL of M. mycetomatis hyphal suspension, plus 0.6 µL of DMSO) and a negative control (60 µL of culture medium, plus 0.6 µL of DMSO). Plates were then incubated for 4 days at 37°C, after which 30 µL of CellTiter-Glo 3D Cell Viability reagent was added to every well.[19] After 25 min of incubation at room temperature, the luminescence was measured with a CytoFluor Series 4000 luminometer (PerSeptive Biosystems, Framingham, MA, USA). To determine the metabolic activity, the following formula was used: where, GC is growth control and NC is negative control. The luminescence measured for the GC is considered as 100% metabolic activity. The luminescence for the NC is considered as 0% metabolic activity. […] The Oncode Drug Repurposing library was based on the drug repurposing library from the Drug Repurposing Hub of the Broad Institute and recreated by the Oncode institute.[13] The library contained 5631 drugs.[18] […]

SMILES	% viability
C[N+]1(C)CCc2cc3c(cc2[C@H]1[C@@H]1OC(=O)c2c1ccc1c2OCO1)OCO3 [ONC0000006, bicucullinemethochloride]	85.19%
C[C@]12CC[C@@H]3c4ccc(OC(=O)N(CCCl)CCCl)cc4CC[C@H]3[C@@H]1CC[C@@H]2OP(=O)(O)O [ONC0003506, estramustine phosphatena]	76.07%
